Measured values from PubChem BioAssay (NCI).
Compounds without any hit were thinned out: in the full panel of roughly 83,000, 20% have a hit.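 A percent growth of 40 corresponds to 60% growth inhibition; 0 means no net growth; -100 means all cells died. Active threshold: below 10.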 Unmarked numbers belong to inactive results. The source made the active and inactive calls.

The compounds below were run on HL-60(TB) leukemia (assay: NCI-60 one-dose screen, 48 h (100 = growth as untreated, 0 = no growth, -100 = all killed)). Details: 10 µM unless noted.
Compound `CCC1CCc2nc3sc(C(=O)Nc4ccccc4F)c(N)c3cc2C1` (stereo not given) has a growth of 21.5%.
`CCCCCCCCCCCCCCCCCCNC(=O)[C@H]1CSC(c2ccc(OC)c(F)c2)N1` (stereo not given in full) was tested, and the growth was -60.3% (active).
Compound `Oc1ccc(C(c2ccc(O)cc2)C(Cl)(Cl)Cl)cc1` has a growth of 68.1%.
For `O=C(NC1CCS(=O)(=O)C1)c1ccc(C(=O)c2ccccc2)cc1` (stereo not given), the growth was 191%.
With `CCOc1ccc(N2C(=O)CCSC2=S)cc1` the growth was 99.7%.
For `CCOc1cccc(/C=N/NC(=O)c2ccccc2Nc2ccnc(C(F)(F)F)c2)c1O`, the growth was -4.47% (active).
In the case of `O=C(/C=C/c1cccc(O)c1)c1cccc(-n2cc(-c3ccc4ccccc4c3)[nH]c2=O)c1`, the growth was -21.5% (active).
In the case of `CC1=NN2C(=NC3=C(CCC/C3=C\c3ccc(Cl)cc3)C2c2ccc(Cl)cc2)S1` (stereo not given), the growth was 63.2%.
With `COc1ccc(OC)c(C(=O)c2oc3ccc(Br)cc3c2N)c1` the growth was -10.2% (active).
`O=C(/C=C/c1ccc(Cl)nc1)c1ccc(Cl)cc1Cl` gave a growth of 67.4%.
In the case of `O=C(NC1CCCCC1)c1ccc(Nc2ncnc3c2cnn3-c2ccccc2)cc1`, the growth was 106%.
`COc1ccc(NC(=S)/N=c2\oc3c(OC)cccc3cc2-c2cc3ccccc3[nH]2)cc1` gave a growth of 93.1%.
In the case of `CN1CCN(Cc2ccc(NC(=O)c3cncc(C#Cc4cnc(N)c5ccc(F)cc45)c3)cc2C(F)(F)F)CC1`, the growth was -27% (active).
In the case of `CN1C(=O)N(C)C2Nn3c(s/c(=C\c4ccccc4)c3=O)=NC21` (stereo not given), the growth was 95.2%.
Compound `OCCNc1nc(Nc2ccc(C3=NN(c4cc(Cl)cc(Cl)c4)C(c4ccc(C(F)(F)F)cc4)C3)cc2)nc(N2CCOCC2)n1` (stereo not given) has a growth of 101%.
